Data reported in paper PMC5700166.

Target: T1, GST-Ap-NF-kB RHD (Exaiptasia pallida (Aiptasia), UniProt A0A913YAJ5 2-422)
T1 sequence: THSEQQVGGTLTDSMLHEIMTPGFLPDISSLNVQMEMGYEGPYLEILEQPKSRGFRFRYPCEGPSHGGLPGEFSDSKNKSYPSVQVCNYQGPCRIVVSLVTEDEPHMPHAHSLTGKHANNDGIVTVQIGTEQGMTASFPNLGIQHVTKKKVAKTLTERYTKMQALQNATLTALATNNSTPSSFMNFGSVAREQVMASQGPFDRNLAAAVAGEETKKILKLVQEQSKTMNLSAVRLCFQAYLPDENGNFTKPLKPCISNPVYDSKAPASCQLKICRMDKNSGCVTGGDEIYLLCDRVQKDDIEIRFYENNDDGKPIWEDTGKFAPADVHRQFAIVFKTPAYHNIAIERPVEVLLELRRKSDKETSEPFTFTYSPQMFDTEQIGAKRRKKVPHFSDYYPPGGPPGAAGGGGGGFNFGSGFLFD
Test: protein-binding microarray (PBM); PBM: ~300 nM protein, 6 mM HEPES pH 7.8, 80 mM KCl, 0.5 mM EDTA, 0.5 mM EGTA, 6% glycerol, 35 ng/ul poly-dIdC, 1% milk, 1 h, room temperature; Ap Aiptasia and Nv Nematostella (sea anemones) / Co Capsaspora / Aq Amphimedon (sponge) / Dm Drosophila / Hu human; RHD is the Rel homology domain; high values mean tight binding
Details: dsDNA, one strand shown

Sequence	binding signal [z-score]
CCGATTAACATCATTTCCCTTGATGATGTTAATCGGGTCTTGATTCGCTTGACGCTGCTG	1.97
CCGATTAACATCACATCTTTCCCTGATGTTAATCGGGTCTTGATTCGCTTGACGCTGCTG	2.24
CCGATTAACATCATACAAGGGAGTGATGTTAATCGGGTCTTGATTCGCTTGACGCTGCTG	1.02
CCGATTAACATCATGCCCGGGAATGATGTTAATCGGGTCTTGATTCGCTTGACGCTGCTG	1.55
CCGATTAACATCAAATGTGGGAATGATGTTAATCGGGTCTTGATTCGCTTGACGCTGCTG	1.11
CCGATTAACATCAGTACGGGAAATGATGTTAATCGGGTCTTGATTCGCTTGACGCTGCTG	1.79
CCGATTAACATCAGGGAAAAGGATGATGTTAATCGGGTCTTGATTCGCTTGACGCTGCTG	1.79
CCGATTAACATCATGGTGGGAAATGATGTTAATCGGGTCTTGATTCGCTTGACGCTGCTG	1.25
CCGATTAACATCAACTGGGAAAATGATGTTAATCGGGTCTTGATTCGCTTGACGCTGCTG	1.66
CCGATTAACATCACTTTCCCAAATGATGTTAATCGGGTCTTGATTCGCTTGACGCTGCTG	1.27
CCGATTAACATCAGCTCCCCCCCTGATGTTAATCGGGTCTTGATTCGCTTGACGCTGCTG	5.26
CCGATTAACATCAGGGAAAGGGATGATGTTAATCGGGTCTTGATTCGCTTGACGCTGCTG	2.49
CCGATTAACATCAGGGACGGAAATGATGTTAATCGGGTCTTGATTCGCTTGACGCTGCTG	2.7
CCGATTAACATCAGGGACAAAAATGATGTTAATCGGGTCTTGATTCGCTTGACGCTGCTG	2
CCGATTAACATCAAGCGTTTCCCTGATGTTAATCGGGTCTTGATTCGCTTGACGCTGCTG	2.29
CCGATTAACATCAACTCGGGAAATGATGTTAATCGGGTCTTGATTCGCTTGACGCTGCTG	1.08
CCGATTAACATCAATTCCCGTACTGATGTTAATCGGGTCTTGATTCGCTTGACGCTGCTG	1.81
CCGATTAACATCAGGGGAGTGTATGATGTTAATCGGGTCTTGATTCGCTTGACGCTGCTG	3.6
CCGATTAACATCAGATTTCTCCCTGATGTTAATCGGGTCTTGATTCGCTTGACGCTGCTG	1.96
CCGATTAACATCACGGTGGGAAATGATGTTAATCGGGTCTTGATTCGCTTGACGCTGCTG	2.05

Sequence	binding signal [z-score]
CCGATTAACATCATGGAGGGAGGTGATGTTAATCGGGTCTTGATTCGCTTGACGCTGCTG	1.29
CCGATTAACATCAATCGGGAAATTGATGTTAATCGGGTCTTGATTCGCTTGACGCTGCTG	1.3
CCGATTAACATCAACTTTCCCAGTGATGTTAATCGGGTCTTGATTCGCTTGACGCTGCTG	1.05
CCGATTAACATCATCTGGGAAAATGATGTTAATCGGGTCTTGATTCGCTTGACGCTGCTG	1.33
CCGATTAACATCAGGGAAAGGTATGATGTTAATCGGGTCTTGATTCGCTTGACGCTGCTG	2.16
CCGATTAACATCAAAGCATTCCCTGATGTTAATCGGGTCTTGATTCGCTTGACGCTGCTG	2.32
CCGATTAACATCATGTTGGGAAATGATGTTAATCGGGTCTTGATTCGCTTGACGCTGCTG	1.02
CCGATTAACATCAGGGAAAGGAATGATGTTAATCGGGTCTTGATTCGCTTGACGCTGCTG	1.83
CCGATTAACATCAACATGGGAATTGATGTTAATCGGGTCTTGATTCGCTTGACGCTGCTG	1.01
CCGATTAACATCAGGGAAAAGAATGATGTTAATCGGGTCTTGATTCGCTTGACGCTGCTG	2.43
CCGATTAACATCACCCAGTTCCCTGATGTTAATCGGGTCTTGATTCGCTTGACGCTGCTG	1.22
CCGATTAACATCAGACTGGGAAATGATGTTAATCGGGTCTTGATTCGCTTGACGCTGCTG	1.4
CCGATTAACATCACCTCTTTCCCTGATGTTAATCGGGTCTTGATTCGCTTGACGCTGCTG	2.58
CCGATTAACATCACCAGTTTCCCTGATGTTAATCGGGTCTTGATTCGCTTGACGCTGCTG	2.66
CCGATTAACATCATGGGGACGACTGATGTTAATCGGGTCTTGATTCGCTTGACGCTGCTG	3.56
CCGATTAACATCAGGGGTAGGTTTGATGTTAATCGGGTCTTGATTCGCTTGACGCTGCTG	2.16
CCGATTAACATCACCGCTTCCCTTGATGTTAATCGGGTCTTGATTCGCTTGACGCTGCTG	1.62
CCGATTAACATCACCTTGGGAAATGATGTTAATCGGGTCTTGATTCGCTTGACGCTGCTG	1.21
CCGATTAACATCACTCCCTAAAATGATGTTAATCGGGTCTTGATTCGCTTGACGCTGCTG	1.35
CCGATTAACATCAAGCCCCCCCCTGATGTTAATCGGGTCTTGATTCGCTTGACGCTGCTG	5.25

Target: T2, GST-Nv-NF-kB (Cys allele) (Nematostella vectensis, UniProt E5G601 2-411)
T2 sequence: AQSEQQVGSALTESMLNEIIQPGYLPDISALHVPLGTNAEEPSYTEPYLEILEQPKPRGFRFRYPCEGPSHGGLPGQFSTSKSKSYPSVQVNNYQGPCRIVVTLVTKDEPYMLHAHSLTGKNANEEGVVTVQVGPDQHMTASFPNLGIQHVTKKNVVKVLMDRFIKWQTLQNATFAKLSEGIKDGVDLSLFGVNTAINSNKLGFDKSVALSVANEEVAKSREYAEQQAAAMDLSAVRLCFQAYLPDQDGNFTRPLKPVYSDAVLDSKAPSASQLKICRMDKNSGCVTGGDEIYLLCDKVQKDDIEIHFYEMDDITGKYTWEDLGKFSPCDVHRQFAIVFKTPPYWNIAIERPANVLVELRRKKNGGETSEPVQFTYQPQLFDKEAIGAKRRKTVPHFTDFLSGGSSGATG
Test: as above
Details: dsDNA, one strand shown

Sequence	binding signal [z-score]
CCGATTAACATCATTTCCCTTGATGATGTTAATCGGGTCTTGATTCGCTTGACGCTGCTG	4.19
CCGATTAACATCACATCTTTCCCTGATGTTAATCGGGTCTTGATTCGCTTGACGCTGCTG	3.96
CCGATTAACATCATACAAGGGAGTGATGTTAATCGGGTCTTGATTCGCTTGACGCTGCTG	1.41
CCGATTAACATCATGCCCGGGAATGATGTTAATCGGGTCTTGATTCGCTTGACGCTGCTG	1.27
CCGATTAACATCAAATGTGGGAATGATGTTAATCGGGTCTTGATTCGCTTGACGCTGCTG	1.53
CCGATTAACATCAGTACGGGAAATGATGTTAATCGGGTCTTGATTCGCTTGACGCTGCTG	3.11
CCGATTAACATCAGGGAAAAGGATGATGTTAATCGGGTCTTGATTCGCTTGACGCTGCTG	3.4
CCGATTAACATCATGGTGGGAAATGATGTTAATCGGGTCTTGATTCGCTTGACGCTGCTG	2.69
CCGATTAACATCAACTGGGAAAATGATGTTAATCGGGTCTTGATTCGCTTGACGCTGCTG	3.04
CCGATTAACATCACTTTCCCAAATGATGTTAATCGGGTCTTGATTCGCTTGACGCTGCTG	2.64
CCGATTAACATCAGCTCCCCCCCTGATGTTAATCGGGTCTTGATTCGCTTGACGCTGCTG	3.87
CCGATTAACATCAGGGAAAGGGATGATGTTAATCGGGTCTTGATTCGCTTGACGCTGCTG	3.29
CCGATTAACATCAGGGACGGAAATGATGTTAATCGGGTCTTGATTCGCTTGACGCTGCTG	3.44
CCGATTAACATCAGGGACAAAAATGATGTTAATCGGGTCTTGATTCGCTTGACGCTGCTG	3.15
CCGATTAACATCAAGCGTTTCCCTGATGTTAATCGGGTCTTGATTCGCTTGACGCTGCTG	3.6
CCGATTAACATCAACTCGGGAAATGATGTTAATCGGGTCTTGATTCGCTTGACGCTGCTG	2.75
CCGATTAACATCAATTCCCGTACTGATGTTAATCGGGTCTTGATTCGCTTGACGCTGCTG	2.92
CCGATTAACATCAGGGGAGTGTATGATGTTAATCGGGTCTTGATTCGCTTGACGCTGCTG	3.38
CCGATTAACATCAGATTTCTCCCTGATGTTAATCGGGTCTTGATTCGCTTGACGCTGCTG	3.11
CCGATTAACATCACGGTGGGAAATGATGTTAATCGGGTCTTGATTCGCTTGACGCTGCTG	2.39

Sequence	binding signal [z-score]
CCGATTAACATCATGGAGGGAGGTGATGTTAATCGGGTCTTGATTCGCTTGACGCTGCTG	1.62
CCGATTAACATCAATCGGGAAATTGATGTTAATCGGGTCTTGATTCGCTTGACGCTGCTG	3.45
CCGATTAACATCAACTTTCCCAGTGATGTTAATCGGGTCTTGATTCGCTTGACGCTGCTG	2
CCGATTAACATCATCTGGGAAAATGATGTTAATCGGGTCTTGATTCGCTTGACGCTGCTG	2.91
CCGATTAACATCAGGGAAAGGTATGATGTTAATCGGGTCTTGATTCGCTTGACGCTGCTG	3.44
CCGATTAACATCAAAGCATTCCCTGATGTTAATCGGGTCTTGATTCGCTTGACGCTGCTG	3.04
CCGATTAACATCATGTTGGGAAATGATGTTAATCGGGTCTTGATTCGCTTGACGCTGCTG	2.29
CCGATTAACATCAGGGAAAGGAATGATGTTAATCGGGTCTTGATTCGCTTGACGCTGCTG	3.07
CCGATTAACATCAACATGGGAATTGATGTTAATCGGGTCTTGATTCGCTTGACGCTGCTG	2.42
CCGATTAACATCAGGGAAAAGAATGATGTTAATCGGGTCTTGATTCGCTTGACGCTGCTG	4.22
CCGATTAACATCACCCAGTTCCCTGATGTTAATCGGGTCTTGATTCGCTTGACGCTGCTG	1.21
CCGATTAACATCAGACTGGGAAATGATGTTAATCGGGTCTTGATTCGCTTGACGCTGCTG	1.92
CCGATTAACATCACCTCTTTCCCTGATGTTAATCGGGTCTTGATTCGCTTGACGCTGCTG	2.64
CCGATTAACATCACCAGTTTCCCTGATGTTAATCGGGTCTTGATTCGCTTGACGCTGCTG	3.06
CCGATTAACATCATGGGGACGACTGATGTTAATCGGGTCTTGATTCGCTTGACGCTGCTG	3.19
CCGATTAACATCAGGGGTAGGTTTGATGTTAATCGGGTCTTGATTCGCTTGACGCTGCTG	1.65
CCGATTAACATCACCGCTTCCCTTGATGTTAATCGGGTCTTGATTCGCTTGACGCTGCTG	1.86
CCGATTAACATCACCTTGGGAAATGATGTTAATCGGGTCTTGATTCGCTTGACGCTGCTG	1.7
CCGATTAACATCACTCCCTAAAATGATGTTAATCGGGTCTTGATTCGCTTGACGCTGCTG	2.35
CCGATTAACATCAAGCCCCCCCCTGATGTTAATCGGGTCTTGATTCGCTTGACGCTGCTG	4.21
